PAX8 inh HTS: lowers PAX8-driven luciferase in RMG-I cells. RMG-I TPO-luciferase reporter, SteadyGlo, 24 h. inhibition, % at 12.6 µM. 1.2% of 360,000 active. AID 652154;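 active = mean replicate inhibition at least 60% with every replicate also reaching 60%; inconclusive = only one of the two criteria is met; inactive = mean below 60% and not all replicates reaching 60%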;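 also: luciferase light reporting Pax8 driven TPO promoter activity; plate controls were median of neutral control wells for no effect and mitoxantrone controls for full effect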
ABHD5 PLIN5 PPI: blocks binding of human ABHD5 to perilipin-5. Q00G26+Q8WTS1. Split G. princeps luciferase complementation, luminescence, 4 h. inhibition, % at 4 µM. 0.78% of 360,000 active;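 active = inhibition above the mean inhibition across every tested compound plus 3 SD, cut at about 22% in these data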;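 also: 0% = DMSO only wells and the 100% control is not disclosed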
Target sequence (Q00G26 whole entry, looked up): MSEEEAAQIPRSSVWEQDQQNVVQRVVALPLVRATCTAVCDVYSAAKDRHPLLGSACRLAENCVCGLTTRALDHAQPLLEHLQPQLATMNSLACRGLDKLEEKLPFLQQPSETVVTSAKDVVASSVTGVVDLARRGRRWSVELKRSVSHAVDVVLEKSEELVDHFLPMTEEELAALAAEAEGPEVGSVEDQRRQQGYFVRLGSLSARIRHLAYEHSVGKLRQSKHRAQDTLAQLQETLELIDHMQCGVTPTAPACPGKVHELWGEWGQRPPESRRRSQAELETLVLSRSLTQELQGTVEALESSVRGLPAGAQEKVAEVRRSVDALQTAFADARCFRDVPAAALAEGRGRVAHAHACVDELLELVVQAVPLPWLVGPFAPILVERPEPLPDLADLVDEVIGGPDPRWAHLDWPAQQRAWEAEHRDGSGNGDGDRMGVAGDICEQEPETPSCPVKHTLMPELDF
Target sequence (Q8WTS1 whole entry, looked up): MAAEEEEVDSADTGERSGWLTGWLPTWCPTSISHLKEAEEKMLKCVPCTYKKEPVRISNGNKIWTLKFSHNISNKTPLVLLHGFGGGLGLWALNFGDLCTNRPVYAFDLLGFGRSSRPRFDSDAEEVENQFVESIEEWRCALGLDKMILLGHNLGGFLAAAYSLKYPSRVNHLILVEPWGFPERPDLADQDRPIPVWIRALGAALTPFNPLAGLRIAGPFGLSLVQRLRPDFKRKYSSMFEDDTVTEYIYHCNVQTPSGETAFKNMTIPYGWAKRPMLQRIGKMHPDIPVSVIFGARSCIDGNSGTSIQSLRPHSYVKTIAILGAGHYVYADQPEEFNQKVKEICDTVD
EWS-Fli block: EWS/Fli transcriptional activity inhibition. inhibition, % at 12.6 µM. 0.67% of 350,000 active. AID 651661. A673 NR0B1-luciferase reporter, viability-normalised;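 active = mean inhibition of at least 50% after viability correction, with every replicate also passing that limit; inconclusive = mean reaches 50% but only one of two replicates passes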;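 also: firefly luciferase signal divided by Alamar Blue viability fluorescence both relative to DMSO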
Peg3 promoter: reduces Peg3 promoter-driven luciferase expression in HeLa. HeLa PEG-Prom luciferase reporter, luminescence, overnight. inhibition, % at 20 µM. 1.7% of 360,000 active. AID 588405;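 active = inhibition of at least 50% at 20 µM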
Shn3 3UTR inh: reduces Shn3 3'UTR luciferase signal in osteoblasts; 0.52% of 360,000 active; inhibition, % at 12.5 µM; Clone20 osteoblast Shn3 3'UTR firefly luciferase, 24 h; AID 588674;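 active = mean inhibition of at least 75% with every replicate also reaching 75%; inconclusive = mean inhibition at least 75% but some replicate below; inactive = mean inhibition below 75%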;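 also: 0% = median of neutral control wells and 100% = pilot-screen positive control compound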
TRPM1 prom inh: reduces MITF-dependent TRPM1 promoter luciferase signal | SK-MEL-5 TRPM1 promoter luciferase, 24 h | inhibition, % at 12.5 µM | 0.83% of 330,000 active;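 active = mean inhibition across replicates of 60% or more, whatever share of single replicates reaches that level; inconclusive = some that reach 60%, reason not given; inactive = mean inhibition across replicates below 60%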
Active calls of the source: *; ? = inconclusive; . = not tested or not shown. A selection: hits, their analogues and other compounds. The true share with any hit is near 3%.

SMILES	PAX8 inh HTS	ABHD5 PLIN5 PPI	EWS-Fli block	Peg3 promoter	Shn3 3UTR inh	TRPM1 prom inh
CCCNC(=O)N1[C@H](CO)[C@@H](c2ccccc2C2=CCCC2)[C@@H]1C#N	22	.	1	.	.	.
C[C@@H]1CCCCCCCCC(=O)OCCN[C@H](C)CCCCCCCCC(=O)OCCN[C@H](C)CCCCCCCCC(=O)OCCN1	.	6	.	-15	16	64*
CCc1ccn2cc(-c3cc(-c4ccccc4)no3)nc2c1	83*	9	75*	73*	30	78*
CCNC(=O)C[C@H]1CC[C@H]2[C@H](COc3ccc(NC(=O)Nc4cccc(C)c4)cc3C(=O)N2C)O1	21	.	4	.	.	.
CCCC#Cc1cnc2c(c1)C(=O)N([C@@H](C)CO)C[C@@H](C)[C@H](CN(C)C(=O)NC1CCCC1)O2	-18	.	8	.	.	.
CC(C)C[C@H]1CNC(=S)N1C[C@H]1CCCN1C[C@H](Cc1ccccc1)N1C[C@H](Cc2ccc(O)cc2)N(CC2CCCCC2)C1=S	6	10	15	93*	-11	.
CC(=O)N(Cc1ccc(F)cc1)C1=C(NCCc2ccccc2)C(=O)c2ccccc2C1=O	105*	-2	.	103*	38	104*
COc1ccc2c3c(n(C)c2c1)[C@H](CO)N(Cc1ccccc1)CC31CCN(S(=O)(=O)c2ccc(C)cc2)CC1	84*	.	42	.	.	.
C[C@@H]1CN([C@@H](C)CO)C(=O)c2cc(NS(=O)(=O)c3ccc(Cl)cc3)ccc2O[C@@H](C)CCCCO[C@H]1CN(C)Cc1ccc2c(c1)OCO2	53	.	-24	.	.	.
S=c1[nH]nc(-c2cc(-c3ccccc3)n[nH]2)n1/N=C/c1ccccc1	0	-4	2	1	-19	-8
COc1cccc(CN(C)C[C@@H]2OCc3cn(nn3)CCCC(=O)N([C@@H](C)CO)C[C@H]2C)c1	-2	.	3	.	.	.
Cc1ccc(S(=O)(=O)N(C)C[C@H]2OCCCC[C@H](C)Oc3ccc(NS(=O)(=O)c4cccs4)cc3C(=O)N([C@@H](C)CO)C[C@H]2C)cc1	17	.	-4	.	.	.
CCCCCc1ccc(OCCCC[n+]2ccccc2)c(CCCCC)c1	.	8	.	95*	90*	87*
O=C(Nc1ccc(F)cc1)N[C@H]1CC[C@H](CC(=O)N2CCCCC2)O[C@H]1CO	-4	.	-3	.	.	.
CCc1nnc(NC(=O)c2ccc(S(=O)(=O)N3CCc4ccccc4C3)cc2)s1	-2	-5	-16	4	-18	-3
O=C(NCC[C@H]1CC[C@@H](NS(=O)(=O)c2ccc(Oc3ccccc3)cc2)[C@H](CO)O1)C1CC1	4	.	11	.	.	.
Cc1ccn2c(Nc3ccccc3)c(-c3ccccn3)nc2c1	18	1	52*	33	85	?
COc1ccc(CCNc2c(C)c(C)nc3ncnn23)cc1	.	-5	16	20	81*	22
C[C@H](CO)N1C[C@H](C)[C@@H](CN(C)C(=O)c2cccc(F)c2)Oc2ncc(-c3ccccc3)cc2C1=O	.	.	12	.	.	.
COc1ccc(CCn2c(=N)c(C(=O)NCc3ccco3)cc3c(=O)n4ccccc4nc32)cc1OC	7	6	3	7	15	-4
O=S(=O)(c1ccccc1F)N1CC[C@@H]2[C@@H](CO)Nc3ccc(C4=CCCCC4)cc3[C@@H]21	83*	.	-8	.	.	.
CC1=NNC(=O)C1CC(=O)N/N=C/C(Br)=C/c1ccccc1 (stereo not given)	28	19	9	3	5	2
COc1ccc(NC(=O)N2CCCCN3[C@H](CO)[C@H](c4ccc(C5=CCCC5)cc4)[C@@H]3C2)cc1	-1	.	8	.	.	.
COc1ccc2cc1Oc1ccc(cc1)C[C@H]1c3cc(c(OC)cc3CCN1C)Oc1c(OC)c(OC)cc3c1[C@@H](C2)N(C)CC3	8	5	14	52*	-5	-12
CCOC(=O)COc1ccc2ccccc2c1/C=C/[N+](=O)[O-]	15	8	22	107*	95*	83*
SMILES	PAX8 inh HTS	ABHD5 PLIN5 PPI	EWS-Fli block	Peg3 promoter	Shn3 3UTR inh	TRPM1 prom inh
O=C(N/N=C/c1sc(N2CCOCC2)nc1-c1ccccc1)c1ccccc1Cl	-7	12	1	-2	-4	9
CN1c2ccc(C#Cc3cccnc3)cc2[C@H]2[C@H](CCN2S(=O)(=O)c2cccc(F)c2)[C@H]1CO	12	.	12	.	.	.
CC(C)(C)OC(=O)[C@H](Cc1ccccc1)NC(=O)c1nc[nH]c1C(=O)NCCCCCN	2	4	-1	10	-5	-15
C[C@@H]1CCCCO[C@@H](CN(C)C(=O)Nc2ccc(F)cc2)[C@H](C)CN([C@@H](C)CO)C(=O)c2cc(NC(=O)Nc3ccc(C(F)(F)F)cc3)ccc2O1	78*	.	2	.	.	.
CC(=O)Nc1ccc(NC2=C/C(=N/S(=O)(=O)c3cccs3)c3ccccc3C2=O)cc1	83*	-8	18	15	96*	102*
C[C@H](CO)N1C[C@H](C)[C@H](CN(C)C(=O)Nc2cc(F)ccc2F)Oc2cc(/C=C/c3ccccc3)ccc2S1(=O)=O	65*	.	19	.	.	.
COc1ccc(C=CC(=O)c2ccc([N+](=O)[O-])cc2)cc1	-20	16	-9	-61	19	5
CC(/C=N/NC(=O)c1cc(-c2ccncc2)nc2ccccc12)=C\c1ccco1	.	9	.	0	13	68*
O=C(C1CC1)N1CC(=O)N2[C@H](C1)[C@H](c1ccc(C#Cc3cccc(F)c3)cc1)[C@@H]2CO	69*	.	2	.	.	.
CO[C@@H]1CN(C)C(=O)c2cc(NS(=O)(=O)c3cccc(F)c3)ccc2OC[C@@H](C)N(C(=O)Cc2cccnc2)C[C@H]1C	18	.	10	.	.	.
COC(=O)c1cccc(NC(=O)/C=C/c2ccc([N+](=O)[O-])cc2)c1	-44	-4	70*	-116	-10	18
C[C@@H](NC(=O)C[C@@H]1C=C[C@H](NC(=O)CN2CCOCC2)[C@@H](CO)O1)c1ccccc1	-10	.	-4	.	.	.
CC(=O)c1c(C)[nH]c(C(=O)Nc2nc(C)cs2)c1C	58	1	74*	46	49	31
O=C(NCCN1CCOCC1)c1ccc(/C=C2\Sc3ccccc3N(Cc3ccccc3F)C2=O)cc1	-14	8	3	59*	-2	-5
COCCOC(=O)N1C(=O)[C@@]2(c3cc(C#CC4(O)CCCCCC4)ccc31)[C@H](c1ccc(OCCO)cc1)N1[C@H](c3ccccc3)[C@H](c3ccccc3)OC(=O)[C@H]1[C@@H]2C(=O)N1CCN(c2ncccn2)CC1	8	.	5	.	.	.
C[C@@H]1CN([C@@H](C)CO)C(=O)Cc2cc(NC(=O)Cc3cn(C)c4ccccc34)ccc2O[C@H]1CN(C)Cc1ccc(C(F)(F)F)cc1	71*	.	17	.	.	.
C#CCOCCOCCOCCNc1nc(N2CCN(C(=O)CCCCCCCCCCNC(=O)[C@H](CCCCN)n3cc(CCO)nn3)CC2)nc(N2CCN(C(=O)CCCCCCCCCCNC(=O)[C@H](CCCN=C(N)N)n3cc(C[C@@H](C)CC)nn3)CC2)n1	.	50*	.	13	52	77*
